Assay [1] can be described thus: A549 cell viability effects, profiling panel, calcein-AM fluorescence, 48 h, basal (AID 1162). Further: test concentration not given here. To be noted: higher = more signal.
A short description of assay [2]: adipocyte viability effects, profiling panel, cell-based, 3T3-L1 adipocytes, calcein-AM fluorescence, 48 h, basal (AID 1163). Further: test concentration not given here. To be noted: 3T3-L1 adipocytes viability, higher = more signal.
Assay [3] in a line: HepG2 cell viability effects, profiling panel, calcein-AM fluorescence, 48 h, basal (AID 1164). Further: test concentration not given here. To be noted: higher = more signal.
A short description of assay [4]: MM1S cell viability effects, profiling panel, calcein-AM fluorescence, 48 h, basal (AID 1165).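 Further: viability of MM1S multiple myeloma cells under basal unstimulated conditions; test concentration not given here.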 The settings on record: higher = more signal.
Assay [5] can be described thus: basal RPMI8226 viability, no added stimulus, profiling panel, cell-based, calcein-AM fluorescence, 48 h, PK04 Diversity Set (AID 1166).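 Further: cells grown under basal conditions without added stimulus; test concentration not given here.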 To be noted: RPMI8226 myeloma viability, higher = more signal.
A short description of assay [6]: basal HepG2 mitochondrial membrane potential changes, profiling panel, cell-based, JC-1 fluorescence, 24 h, 100 nL compound (AID 1167). Further: test concentration not given here. To be noted: higher = more signal.
Assay [7] in a line: basal 3T3-L1 adipocyte mitochondrial potential changes, profiling panel, cell-based, JC-1 fluorescence, 3T3-L1 adipocytes, 24 h, 100 nL compound (AID 1168). Further: test concentration not given here. To be noted: JC-1 mitochondrial fluorescence, higher = more signal, called active from +8 up or from −8 down.
Assay [8] can be described thus: basal RPMI8226 mitochondrial membrane potential changes, profiling panel, cell-based, JC-1 fluorescence, 24 h, 100 nL compound (AID 1169). Further: test concentration not given here. To be noted: RPMI8226 myeloma, JC-1 mitochondrial potential fluorescence, higher = more signal.
Assay [9] is described as follows: basal MM1S mitochondrial membrane potential changes, profiling panel, cell-based, JC-1 fluorescence, 24 h, 100 nL compound (AID 1170). Further: test concentration not given here. The settings on record: higher = more signal.
A short description of assay [10]: A549 lung cancer cell viability effects, profiling panel, resazurin fluorescence, 24 h, PK04 Diversity Set (AID 1171). Further: test concentration not given here. To be noted: higher = more signal, called active from +8 up or from −8 down. (Alamar Blue is a resazurin reagent that responds to reducing activity.)
The nature of assay [11]: HepG2 liver cancer cell viability effects, profiling panel, resazurin fluorescence, 24 h, PK04 Diversity Set (AID 1172). Further: test concentration not given here. The settings on record: higher = more signal.
Assay [12] in a line: basal S. cerevisiae growth modulation, no modifier, primary screen, OD600, strain BY4716, 24 h, basal condition (AID 1173). The settings on record: OD600, 24 h, higher = more signal, called active from +8 up or from −8 down.
A short description of assay [13]: MM1S myeloma cell viability, profiling panel, resazurin fluorescence, basal, 24 h, PK04 Diversity Set (AID 1174).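 Further: MM1S multiple myeloma cell line; test concentration not given here.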 To be noted: higher = more signal, called active from +8 up or from −8 down.
Assay [14] concerns the target Dihydroorotate dehydrogenase (quinone), mitochondrial (Plasmodium falciparum (isolate 3D7)) (UniProt Q08210). In words: PfDHODH enzyme inhibitors, primary screen, biochemical, C-terminal His tag, absorbance 600 nm (AID 1175).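 Further: recombinant parasite enzyme with a five histidine tag at its C terminus; test concentration not given here.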 To be noted: DCIP absorbance 600 nm, higher = more signal, called active from +8 up or from −8 down.
Assay [15] is described as follows: P. aeruginosa biofilm formation inhibitors, primary screen, strain PAO1, LB-PBS medium, absorbance 600 nm (AID 1176). Further: test concentration not given here. The settings on record: P. aeruginosa PAO1 growth/biofilm, A600, 12 h; higher = more signal.
Assay [16] can be described thus: S. cerevisiae RM11-1a growth modifiers, primary screen, strain RM11-1a, OD600, basal, 24 h (AID 1177).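 Further: cultures grown under basal conditions with no added stressor; test concentration not given here.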 The settings on record: OD600, 24 h, higher = more signal, called active from +8 up or from −8 down.
Assay [17] can be described thus: E. coli acrAB mutant growth effects, primary screen, E. coli filamentation inducers, strain DRC39, OD650, 24 h (AID 1178).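 Further: growth measured as culture turbidity by optical density at 650 nm; test concentration not given here.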 To be noted: higher = more signal, called active from +8 up or from −8 down.
Assay [18] can be described thus: E. coli acrAB mutant growth effects, primary screen, E. coli filamentation inducers, strain DRC39, OD650, 48 h (AID 1179).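 Further: screen aims at cell division blockers that make cells filament.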 To be noted: E. coli DRC39 delta-acrAB growth, higher = more signal, called active from +8 up or from −8 down.
Assay [19] can be described thus: RPMI8226 myeloma cell viability, profiling panel, resazurin fluorescence, basal, 24 h, PK04 Diversity Set (AID 1180).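 Further: RPMI8826 multiple myeloma cell line at 5000 cells per well; test concentration not given here.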 To be noted: higher = more signal.
The target of assay [20] is E3 ubiquitin-protein ligase XIAP (Homo sapiens) (UniProt P98170). In words: XIAP binders, primary screen, biophysical, small-molecule microarray, fluorescence 635 nm (AID 1181).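 Further: score merges 667 nm emission and signal to noise over triplicate slides.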 The settings on record: small-molecule microarray binding, higher = more signal.
E3 ubiquitin-protein ligase XIAP (Homo sapiens), sequence (P98170 whole entry, looked up): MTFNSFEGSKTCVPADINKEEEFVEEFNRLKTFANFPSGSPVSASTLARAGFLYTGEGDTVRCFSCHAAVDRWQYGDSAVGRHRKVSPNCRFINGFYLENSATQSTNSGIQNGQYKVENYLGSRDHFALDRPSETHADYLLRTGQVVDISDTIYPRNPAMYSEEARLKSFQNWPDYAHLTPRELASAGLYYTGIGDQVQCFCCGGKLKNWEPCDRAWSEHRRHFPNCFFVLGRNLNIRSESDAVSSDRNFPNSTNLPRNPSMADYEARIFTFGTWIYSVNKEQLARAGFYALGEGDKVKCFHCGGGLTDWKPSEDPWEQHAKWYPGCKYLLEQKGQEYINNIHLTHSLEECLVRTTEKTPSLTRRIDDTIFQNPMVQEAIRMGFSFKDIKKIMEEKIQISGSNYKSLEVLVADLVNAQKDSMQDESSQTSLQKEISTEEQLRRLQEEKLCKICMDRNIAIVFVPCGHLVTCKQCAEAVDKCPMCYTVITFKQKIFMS

Molecules are shown by their SMILES. Active and inactive are the calls of the source. Unless noted, how the calls were made is not given here.

Dihydroorotate dehydrogenase (quinone), mitochondrial (Plasmodium falciparum (isolate 3D7)), sequence (Q08210 whole entry, looked up): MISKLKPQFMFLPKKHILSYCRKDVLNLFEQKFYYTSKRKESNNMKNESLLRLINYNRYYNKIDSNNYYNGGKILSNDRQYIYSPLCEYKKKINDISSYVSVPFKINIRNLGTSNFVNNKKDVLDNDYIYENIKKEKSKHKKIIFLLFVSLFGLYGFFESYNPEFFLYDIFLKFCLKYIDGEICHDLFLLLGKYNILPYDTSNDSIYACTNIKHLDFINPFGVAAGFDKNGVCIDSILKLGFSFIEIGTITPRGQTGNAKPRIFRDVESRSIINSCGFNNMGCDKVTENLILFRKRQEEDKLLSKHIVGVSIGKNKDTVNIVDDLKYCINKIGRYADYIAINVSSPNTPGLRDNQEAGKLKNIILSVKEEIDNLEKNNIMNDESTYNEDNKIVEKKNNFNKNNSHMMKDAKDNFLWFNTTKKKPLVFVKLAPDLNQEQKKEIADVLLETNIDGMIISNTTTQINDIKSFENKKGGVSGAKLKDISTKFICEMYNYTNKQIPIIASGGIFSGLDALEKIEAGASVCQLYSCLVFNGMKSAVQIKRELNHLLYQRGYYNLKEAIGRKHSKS

`CC(C)C(CO)N1C(=O)[C@@H]2C3C(=O)OCCC/C=C\[C@H]3OC23C=CCN(c2ccc4ccccc4c2)C(=O)[C@@H]13` (stereo not given in full): the z-score in assay [1] was -0.0401; in assay [2], -0.0738; in assay [3], -0.131; in [4], 0.292; in assay [5] it was 0.457; in assay [6], -0.0404. The z-score was -0.0718 (inactive) in [7]; 0.0134 in assay [8]; -0.332 in assay [9]; -0.525 (inactive) in assay [10]; -0.507 in assay [11]; 0.267 (inactive) in assay [12]. Further, the z-score in assay [13] was -0.235 (inactive); in assay [15], -0.292 (inactive); in assay [16], -0.259 (inactive); in assay [17], -0.275 (inactive); in assay [18], -0.24 (inactive); in [19], -0.344. For the same compound, the values for the composite z-score in assay [14] and in assay [20] were -0.42 (inactive) and 0.683, respectively.
As to `[N-]=[N+]=NCc1ccccc1[C@@H]1OC(c2ccc(OCCCO)cc2)=N[C@]1(CCS(=O)(=O)c1ccccc1)C(=O)O`, the z-score was 0.338 in assay [1]; -0.801 in assay [2]; 1.05 in assay [3]; 0.078 in assay [4]; -0.206 in [5]; -1.69 in assay [6]. The z-score is -1.02 (inactive) in assay [7]; -0.178 in [8]; -1.39 in assay [9]; -0.216 (inactive) in assay [10]; -0.274 in [11]; -0.577 (inactive) in [12]. In addition, the z-score in assay [13] is -0.906 (inactive); in assay [15], -0.0583 (inactive); in assay [16] it was 0.275 (inactive); in assay [17] it was -0.447 (inactive); in assay [18], 0.0549 (inactive); in [19], -1.4. The composite z-score in assay [14] is 0.456 (inactive); in assay [20], 0.0537.
Turning to `COC(=O)[C@@]1(Cc2ccc(F)cc2)[C@H]2c3cc(C(=O)N(C)C)n(CCc4ccc(OC)c(Br)c4)c3C[C@H]2CN1C(=O)c1ccccc1`, the z-score in assay [1] is -2.25; in [2], 0.0834; in assay [3], -1.42; in assay [4] it was -3.29; in assay [5], -4.63; in [6], -1.68. Further, the z-score in [7] is -0.662 (inactive); in assay [8], -0.812; in assay [9], -2.89; in assay [10], -2.93 (inactive); in [11], -1.73; in assay [12] it was 0.233 (inactive). The z-score was -8.44 (active) in assay [13]; 2.7 (inactive) in [15]; 0.399 (inactive) in assay [16]; -0.893 (inactive) in assay [17]; -1.49 (inactive) in [18]; -5.69 in assay [19]. In addition, the composite z-score in [14] was -3.85 (inactive); in assay [20], -0.337.
With `C=CCC(OC(C)=O)[C@@H]1[C@@H](N(Cc2cc3ccccc3o2)C(=O)Cc2ccc(F)cc2)c2cc(OCCCO)ccc2N1C(=O)Cc1ccc2ccccc2c1` (stereo not given in full), the z-score in assay [1] is 0.181; in assay [2], -0.136; in [3], 0.766; in [4], -0.082; in [5] it was -0.759; in assay [6], 1.22. Further, the z-score in assay [7] is -0.683 (inactive); in assay [8], -0.311; in [9], 1.19; in assay [10] it was 0.0336 (inactive); in assay [11], 0.278; in assay [12] it was -0.0417 (inactive). Moreover, the z-score was 0.72 (inactive) in assay [13]; 0.526 (inactive) in assay [15]; -0.146 (inactive) in assay [16]; -1 (inactive) in assay [17]; -0.861 (inactive) in assay [18]; 0.189 in assay [19]. In addition, the values for the composite z-score in assay [14] and in [20] were -13.4 (active) and 0.109, respectively.
As for `COCCOC(=O)N1C(=O)[C@@]2(c3cc(C#CCC(C(=O)OC)C(=O)OC)ccc31)[C@H](c1ccc(OCCO)cc1)N1[C@H](c3ccccc3)[C@H](c3ccccc3)OC(=O)[C@H]1[C@@H]2C(=O)N1CCc2cc(OC)c(OC)cc2C1`, the z-score in assay [1] is 1.05; in assay [2], -0.0617; in [3], 0.0859; in [4], -1.04; in [5], -0.467; in assay [6] it was 0.363. The z-score in [7] was 1.37 (inactive); in assay [8], -0.262; in assay [9], -1.21; in assay [10] it was 0.0243 (inactive); in assay [11] it was 0.125; in assay [12], 2.56 (inactive). In addition, the z-score in assay [13] was 0.26 (inactive); in assay [15] it was 2.25 (inactive); in assay [16] it was 3.32 (inactive); in assay [17], 0.301 (inactive); in assay [18], 0.294 (inactive); in assay [19], 0.504. Besides, the composite z-score in assay [14] is -0.523 (inactive); in assay [20], 0.112.
Turning to `CCOC(=O)C[C@H]1[C@H](OC(=O)c2ccc(C(=O)c3ccccc3)cc2)[C@@H](NC(=O)c2ccc(-c3ccccc3)cc2)c2cc(OCCCO)ccc2N1C(=O)Cc1ccc(OC)cc1`, the z-score in [1] is -0.61; in [2], 0.122; in assay [3], -0.461; in assay [4], 0.727; in [5], -0.205; in assay [6], 1.57. Besides, the z-score in assay [7] is -0.0721 (inactive); in [8], -0.807; in [9] it was -0.551; in assay [10], -0.131 (inactive); in assay [11], 0.247; in assay [12], 0.401 (inactive). In addition, the z-score is -0.176 (inactive) in assay [13]; -0.358 (inactive) in [15]; 0.225 (inactive) in assay [16]; -0.224 (inactive) in assay [17]; 0.424 (inactive) in assay [18]; -0.0952 in assay [19]. The composite z-score is 0.25 (inactive) in assay [14] and -0.0994 in assay [20].
Regarding `[N-]=[N+]=Nc1ccccc1[C@@H]1OC(c2ccc(OCCCO)cc2)=N[C@]1(Cc1ccccc1)C(=O)O`, the z-score is 0.666 in assay [1]; 0.344 in assay [2]; 0.547 in assay [3]; -1.49 in assay [4]; -0.56 in assay [5]; -1.24 in assay [6]. The z-score is 1.62 (inactive) in assay [7]; -0.739 in assay [8]; -0.883 in [9]; 1.2 (inactive) in [10]; 0.841 in [11]; 0.307 (inactive) in [12]. Further, the z-score in assay [13] is 0.492 (inactive); in [15], -0.664 (inactive); in assay [16] it was 2.5 (inactive); in assay [17] it was 2.46 (inactive); in assay [18], 0.921 (inactive); in [19], 0.514. Besides, the composite z-score in assay [14] was 1.72 (inactive); in assay [20], 0.0269.
As to `O=c1cccc(-c2ccc([N+](=O)[O-])cc2)o1`, the z-score in assay [1] is 0.419; in [2], 0.294; in [3] it was 0.273; in [4], -0.369; in assay [5], -0.308; in assay [6], 0.302. In addition, the z-score in assay [7] is 0.543 (inactive); in assay [8] it was 0.379; in assay [9], -1.01; in assay [10], -0.0447 (inactive); in assay [11], 0.269; in [12], -0.589 (inactive). For the same compound, the z-score in assay [13] is 0.697 (inactive); in assay [15] it was 0.201 (inactive); in assay [16], -0.376 (inactive); in assay [17], -0.0154 (inactive); in [18], 1.34 (inactive); in assay [19] it was -0.425. Further, the composite z-score was -0.371 (inactive) in assay [14] and 0.515 in assay [20].
In the case of `CC(C)(C)OC(=O)COc1cccc(C(=O)CCN2CCOCC2)c1`, the z-score in assay [1] is 1.06; in [2], 0.477; in assay [3] it was -0.0751; in assay [4], -3.27; in assay [5], -4.4; in assay [6], -1.01. Moreover, the z-score in [7] was -0.0351 (inactive); in [8] it was -0.885; in [9] it was -2.04; in [10], 1.5 (inactive); in [11] it was 0.454; in [12], -10.3 (active). The z-score was -0.971 (inactive) in [13]; -1.03 (inactive) in [15]; -0.616 (inactive) in assay [16]; 0.215 (inactive) in assay [17]; 0.0359 (inactive) in assay [18]; -3.51 in assay [19]. Also, the composite z-score is -3.31 (inactive) in [14] and -0.203 in assay [20].

(Values after PubChem BioAssay.)
